NS1 inh: qHTS Assay for Inhibitors of Influenza NS1 Protein Function. AID 2326, 2010. 0.4% of 270,000 active. Potency, µM (highest dose often 46.1 µM), for the others: at the top dose activity, positive = more growth; calls by dose curve; further: potency means the concentration at half of the fitted maximal effect; actives are rising curves; nearly all actives have a fitted effect of over 50% in size
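A cell-based growth assay was used: compounds that relieve NS1-induced slow growth of budding yeast raise OD600. Assay medium was yeast nitrogen base with ammonium sulphate and -URA supplement, pH 6.0, with 2% galactose.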
SARS PLpro yeast-1: qHTS of Yeast-based Assay for SARS-CoV PLP; 0.19% of 330,000 active; S. cerevisiae expressing SARS-CoV PLpro, growth rescue; Potency, µM (highest dose often 32.9 µM), without a hit: at the top dose activity, positive = growth rescue, usual class: activators; calls by dose curve; further: potency means the concentration at half of the fitted maximal effect; 0% is about no effect; nearly all actives have a fitted effect of over 55% in size
AmpC no deterg: qHTS Inhibitors of AmpC Beta-Lactamase (assay without detergent) | P00811 | AmpC nitrocefin hydrolysis, absorbance 480 nm, 0.0001% Triton | Potency, µM (titrated, usually from 57.1 µM), inactives show at the top dose activity change, negative = inhibition, usual class: inhibitors | 0.52% of 330,000 active;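 further: potency means the concentration at half of the fitted maximal effect; plate controls were no compound for no effect and no enzyme for full effect; nearly all actives have a fitted effect of over 20% in size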
Target sequence (P00811 whole entry, looked up): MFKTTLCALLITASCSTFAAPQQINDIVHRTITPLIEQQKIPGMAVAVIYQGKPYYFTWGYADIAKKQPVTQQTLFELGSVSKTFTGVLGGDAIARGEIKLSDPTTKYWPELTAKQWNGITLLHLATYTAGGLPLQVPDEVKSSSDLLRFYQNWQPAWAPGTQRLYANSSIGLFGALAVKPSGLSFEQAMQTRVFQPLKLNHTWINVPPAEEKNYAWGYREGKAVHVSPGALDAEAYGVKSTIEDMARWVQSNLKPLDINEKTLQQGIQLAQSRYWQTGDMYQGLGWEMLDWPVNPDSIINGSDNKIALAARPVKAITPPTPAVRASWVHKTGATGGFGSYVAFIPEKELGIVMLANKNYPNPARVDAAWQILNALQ
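AmpC (5.3 nM in the dispensed reagent) in 20 mM phosphate pH 7.0 with 0.01% (detergent screen) or 0.0001% Triton X-100 was preincubated with compounds for 15 min at room temperature. Nitrocefin was then added from an 800 uM solution, and hydrolysis was followed at 480 nm.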
AmpC inh detg: qHTS Inhibitors of AmpC Beta-Lactamase (assay with detergent). P00811. AmpC hydrolysis of nitrocefin, absorbance 480 nm, 0.01% Triton. Potency, µM (doses to about 114 µM), inactives show top-dose activity change, negative = inhibition, usual class: inhibitors. 0.041% of 370,000 active;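 further: potency means the concentration at half of the fitted maximal effect; 0% = no-compound wells and -100% = no-enzyme wells; nearly all actives have a fitted effect of over 25% in size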
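20 mM phosphate pH 7.0 + 0.01% (detergent screen) or 0.0001% Triton X-100; 5.3 nM AmpC reagent; cpd preinc 15 min RT; nitrocefin (800 uM stock) to start; A480 q20 s × 4 min; Activity was normalised to no-enzyme and no-compound control wells.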
Giardia FBPA inh: qHTS Assay for Inhibitors of Fructose-1,6-bisphosphate Aldolase from Giardia Lamblia. 0.71% of 290,000 active. purified Giardia FBPA. A8B2U2. Potency, µM (series often up to 59.6 µM), for the others: at the top dose activity, negative = inhibition, hits mostly inhibitors; further: potency means the concentration at half of the fitted maximal effect; on the % scale 0 is the no-effect control and ±100 the full control effect; nearly all actives have a fitted effect of over 55% in size
Target sequence (A8B2U2 whole entry, looked up): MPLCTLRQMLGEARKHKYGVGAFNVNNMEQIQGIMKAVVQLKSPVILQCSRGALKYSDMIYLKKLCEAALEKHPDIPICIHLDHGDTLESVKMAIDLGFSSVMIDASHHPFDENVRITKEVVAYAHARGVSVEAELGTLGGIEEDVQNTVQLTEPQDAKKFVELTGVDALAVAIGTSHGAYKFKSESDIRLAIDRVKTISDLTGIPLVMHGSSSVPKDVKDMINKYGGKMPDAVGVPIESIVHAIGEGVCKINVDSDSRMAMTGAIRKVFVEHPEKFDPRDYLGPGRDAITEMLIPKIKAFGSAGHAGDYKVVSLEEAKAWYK
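Giardia FBPA (40 nM reagent) was preincubated 10 min at RT with compound (up to 57.5 uM final), then substrate plus GAPDH/TPI/NAD/arsenate coupling system with diaphorase/resazurin was added; resorufin fluorescence (525/598 nm) was read after 20 min.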
SARS PLpro yeast-2: qHTS of Yeast-based Assay for SARS-CoV PLP: Hit Validation. calls only. shares compounds with SARS PLpro yeast-1. AID 652038, 2013. 19% of 1,000 active. yeast expressing SARS-CoV PLpro, growth phenotype rescue; call rule not given here
Starred values were filed as active, the others as inactive; i = inactive; u = inconclusive; x = no result shown; + = active, no number; ! = not confirmed by another sample; [ ] = dose if it differs, or a comment. Hits are enriched below; roughly 1.4% of the tested compounds scored in any of these assays. Unless noted, the call rests on the fitted dose curve; in most records, active means well fitted curve in the direction sought with a large enough effect; inconclusive means small, poorly fitted or top-dose-only effect, or another doubt; inactive means no such curve, though single readings can be large; an effect the other way counts as inactive or inconclusive.

SMILES	NS1 inh	SARS PLpro yeast-1	AmpC no deterg	AmpC inh detg	Giardia FBPA inh	SARS PLpro yeast-2
CC(=O)Nc1ccc(C(=O)CN2CCN(c3ccccc3)CC2)cc1	-4.5%	2.4%	4.1%	u	-6.4%	x
C=CCn1c(SCc2cc(=O)n3cc(C)ccc3n2)nnc1-c1cccc(C)c1	-4.9%	11.2µM*	23.4%	u	6.8%	i
CCN(CCCNC(=O)CN(C)S(=O)(=O)c1cccc2nsnc12)c1ccccc1	-12.3%	-0.7%	70.2%	-6.0%	-1.9%	x
O=C(N/N=C/c1c(O)n(CCC2=CCCCC2)c(=O)[nH]c1=O)c1ccccc1	5.4%	10µM*	-40.2%	-9.6%	-3.6%	i
O=c1[nH]c(=O)n(Cc2ccco2)c(O)c1C=NCc1cccs1	6.1%	x	x	-0.6%	1.8%	x
O=C(O)COc1ccc(/C=N/NC(=O)c2ccc(-c3csc(Nc4ccc(Cl)cc4)n3)cc2)cc1	5.1%	-1.5%	-54.1%	u	u	x
CCN(CC)C(=O)CSc1nc2c(sc(=S)n2Cc2ccco2)c(=O)n1-c1ccccc1	23.7%	-1.3%	51.0%	u	7.6%	x
CC(=O)N1CCc2cc(S(=O)(=O)CCC(=O)Nc3cccc(F)c3)ccc21	-5.7%	-14.5%	-15.4%	-1.9%	5.1%	x
O=C(NCCN1CCOCC1)c1cc(-c2ccc(Cl)cc2)on1	-4.0%	3.6%	-1.5%	3.3%	3.9%	x
Cc1ccccc1S(=O)(=O)Cc1ccc(C(=O)NC(C)c2ccccc2)o1 (stereo not given)	-11.8%	1.5%	5.4%	u	6.1%	x
Nc1nc(SCC(=O)OCc2ccccc2)[nH]c(=O)c1NC(=O)c1ccco1	-26.5%	u	-7.6%	-14.6%	13.0%	i
CCOC(=O)N1CCN(C(=O)CSCC(=O)Nc2nc(-c3ccc(Cl)s3)cs2)CC1	-13.4%	12.6µM*	-13.7%	-8.2%	-5.2%	u
O=C1c2ccccc2NC(c2cn[nH]c2-c2ccccc2)N1O (stereo not given)	18.2%	u	-11.0%	u	u	i
CCc1ccc(NC(=O)C2(c3ccccc3)CC2(Cl)Cl)cc1 (stereo not given)	-120.1%	-26.6%	-35.4%	2.6%	x	x
CCOc1ccc(Br)cc1S(=O)(=O)Nc1ccc(C(=O)OCC(=O)Nc2ccc(C#N)cc2)cc1	10.4%	-0.5%	-39.4%	-6.1%	-6.1%	x
S=C(NCCc1ccccc1)Nc1ccccn1	-1.6%	5.62µM*	-44.7%	0.4%	-0.9%	+
COc1ccccc1N1CC(C(=O)Nc2nnc(SCC(=O)N3CCOCC3)s2)CC1=O (stereo not given)	3.7%	-1.3%	16.6%	6.5%	x	x
Cc1ccccc1N1C(=O)CC(Nc2ccc3c(c2)OCO3)C1=O (stereo not given)	8.1%	13.8%	-11.4%	6.8%	-20.7%	x
Cc1ccc(C(C)C)c(OCc2ccc(C(=O)N/N=C/c3cccc(O)c3O)cc2)c1	-32.0%	2.82µM*	8.91µM*	-9.8%	u	u
CCOC(=O)COc1c(Cl)cc(C2NC(=S)NC(c3ccccc3)=C2C(C)=O)cc1OCC (stereo not given)	-1.2%	u	-4.2%	1.3%	-1.5%	i
CC1Cc2ccccc2N1C(=O)COC(=O)c1ccccc1NCCO (stereo not given)	x	-1.2%	-6.0%	4.5%	x	x
CCCCNC(=O)N1CCc2ccccc2C1	-9.7%	3.16µM*	3.4%	u	2.5%	i
COC(=O)Cc1c[nH]c2cccc(OCC(O)CN(Cc3ccccc3)C(C)C)c12 (stereo not given)	2.1%	u	-24.3%	-9.3%	-0.1%	i
Cc1ccc(-c2cc(C(=O)NCc3cnn(C)c3C)c3cc(Br)ccc3n2)cc1	8.4%	u	70.2%	17.0%	-1.0%	i
O=C1C2ON(c3ccccc3)C(c3ccccc3F)C2C(=O)N1c1ccccc1 (stereo not given)	-45.3%	-5.0%	-12.0%	-17.6%	-1.4%	x
SMILES	NS1 inh	SARS PLpro yeast-1	AmpC no deterg	AmpC inh detg	Giardia FBPA inh	SARS PLpro yeast-2
CC(C)NC(=S)N/N=C/c1cc(Br)ccc1O	-8.4%	u	-35.7%	-2.2%	-18.0%	+
O=C(COc1ccccc1)N1CCCC1	x	-0.6%	-5.7%	-11.5%	2.0%	x
COc1ccc(C)cc1NC(=O)Cc1c(C(=O)O)c(C)cn1C	x	x	x	-0.1%	x	x
NC(=S)Nc1cccc2cccnc12	2.6%	u	-11.3%	-2.9%	-2.9%	i
O=C1/C(=C/c2cccs2)N=C(c2cccs2)N1Nc1ccccc1	7.9%	u	-26.9%	0.6%	-1.9%	i
CCOc1ccccc1C(=O)OCC(=O)NCc1ccc2c(c1)OCO2	x	-0.4%	1.7%	x	x	x
CC1(C)OC(=O)C(=NNc2ccc(C(=O)O)cc2)C(=O)O1	5.7%	1.2%	-3.0%	-5.8%	-3.6%	x
CC(/C=C/c1ccccc1)=N\NC(N)=S	-48.1%	12.6µM*	-14.7%	-2.4%	-7.4%	+
O=C(Nc1ccc(F)c(F)c1)c1ccccc1-c1ccccc1	0.4%	14.1µM*	-24.9%	-4.9%	2.1%	i
CCOc1ccc(-c2nc3ccc(-c4nc5ccc(N6CCN(C)CC6)cc5[nH]4)cc3[nH]2)cc1	x	x	x	x	-26.1%	x
CCOC(=O)N1CCN(C(=O)CSCC(=O)Nc2nc(-c3ccc(OC)cc3)cs2)CC1	-10.6%	3.6%	69.1%	1.8%	1.4%	x
O=C(COC(=O)c1ccccc1C(=O)c1ccc(Cl)c([N+](=O)[O-])c1)NC1CCCCCC1	u	3.55µM*	-4.8%	-9.9%	-2.6%	+
Cc1sc(NC(=O)c2ccccc2)c(C(=O)NC(C)C)c1C	-2.3%	u	-15.6%	-0.5%	-2.8%	i
Oc1ccc(CN2CCN(c3ccccc3)CC2)c2cccnc12	6.4%	11.2µM*	-19.0%	u	-20.9%	i
O=C(N/N=C/c1ccccn1)c1ccc(N/N=C/c2ccccn2)cc1	x	-1.1%	29.0%	7.4%	u	x
O=C(COc1ccccc1)NCc1nnc2c3ccccc3c(-c3ccccc3)nn12	4.5%	x	93.7%	u	8.2%	i
COC(=O)Cc1ccc(NC(=O)c2ccc3c(c2)C(=O)N(Cc2cccnc2)C3=O)cc1	-0.2%	0.1%	-3.2%	2.3%	x	x
CCCn1c(NC(=O)c2cccc(C)c2C)nc2ccccc21	-58.8%	u	-25.3%	u	u	i
Cc1ccccc1OCCOC(=O)c1cc(S(=O)(=O)N2CCCCC2)ccc1N1CCOCC1	x	10µM*	68.3%	-10.8%	x	u
COc1ccc(C2/C(=C(/O)c3ccc4c(c3)CC(C)O4)C(=O)C(=O)N2Cc2cccnc2)cc1 (stereo not given)	5.9%	0.9%	-31.8%	3.4%	x	x
C=CCOc1ccc(C2NC(=S)NC(c3ccccc3)=C2C(C)=O)cc1OC (stereo not given)	1.7%	-0.8%	-5.7%[2.29 µM]	1.0%	3.9%	x

Source: PubChem BioAssay
